Pf apPOL block – Pf-apPOL DNA polymerase inhibition; Recombinant Pf-apPOL, molecular beacon fluorescence, 1.5 h; inhibition, % at 10 µM; hit rate 0.25% among 210,000; AID 1794808
mHTT-CaM PPI inh – disrupts binding of mutant huntingtin to calmodulin. P42858. AID 1671202. AlphaScreen His-mHTT/GST-CaM binding, luminescence. hit rate 3.6% among 190,000. inhibition, % at 15 µM;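 note: 0% = both proteins with DMSO and 100% = one protein alone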
* marks the source's active call; other numbers are inactive results; · = no result given. Most compounds without a hit are left out; they make up all but 3.5% or so of the library. Cut-off read from the data, not from the text of the source: active = inhibition above about 50%; inactive = the rest.

SMILES	Pf apPOL block	mHTT-CaM PPI inh
O=C(c1cc2cc(Cl)ccc2[nH]1)N1CCC(c2noc(-c3ccccc3)n2)CC1	8	83*
CC(C)C(=O)N1CCCC(c2ccnc(Nc3cccc(F)c3)n2)C1 (stereo unspecified)	-6	11
O=C(Nc1ccc2c(c1)OCCO2)C1CC(=O)N(CCc2c[nH]c3ccc(F)cc23)C1 (stereo unspecified)	1	43
N#CCCN(CCc1ccccn1)C(=O)Nc1ccc2c(c1)CCO2	-6	·
O=c1c(N=Cc2cccc([N+](=O)[O-])c2)cc2[nH]c3ccccc3c2n1-c1ccccc1	4	97*
CCCOc1ccc(OCCSc2nc(N)cc(=O)[nH]2)cc1	3	0
CCN1CCN(c2ncc3c(n2)CCN(Cc2cc(F)cc(F)c2)C3)CC1	-2	23
Cc1ccc2[nH]c(=O)c(-c3nc(-c4ccccc4C)no3)c(O)c2c1	0	0
Cc1c(C)n(CC(O)CNc2ccc(Br)cc2)c2ccccc12 (stereo unspecified)	6	100*
Fc1ccccc1C1CC(c2cccc(Br)c2)Nc2nnnn21 (stereo unspecified)	0	12
CSc1ccc(CN2CCN(C(=O)c3cccc(Cl)c3)CC2)cc1	1	12
O=c1oc2ccc(Cl)cc2n1CNc1ccccc1	-20	6
COc1ccc(NC(=O)CCC2CCN(c3cc(NC4CC4)ncn3)CC2)cc1OC	-1	14
CCc1ccccc1NC(=O)c1ccc2[nH]c3c(c2c1)CN(C(C)=O)CC3	-1	22
CCOc1ccccc1C1C(C#N)=C(N)Oc2cc(N(C)C)ccc21 (stereo unspecified)	-5	61*
Cc1cc(O)c2c(c1)OC(=Cc1ccc(Br)cc1)C2=O	-14	43
COc1ccccc1C(=O)Nc1cc(Br)cc2cccnc12	9	19
COc1cccc(-c2nc(C3CCN(C(=O)c4cc5ccccc5[nH]4)CC3)no2)c1	-22	8
Cc1ccc(NCCC(=O)c2cccc([N+](=O)[O-])c2)cc1	-5	27
CC1CCCN(c2nc(-c3ccc([N+](=O)[O-])cc3)nc3ccccc23)C1 (stereo unspecified)	0	60*
CCOc1ccc(NC(=O)/C(C#N)=C/c2cc(C)n(-c3cccnc3)c2C)cc1	-4	20
CCOc1ccccc1NC(=O)C1Oc2ccccc2OC1C (stereo unspecified)	-4	-25
CCn1c2ccccc2c2cc(C(C)=O)ccc21	-6	-14
C#CCOc1c(Br)cc(/C=C2/SC(=O)N(C)C2=O)cc1OCC	-3	9
O=C1c2ccccc2-c2onc3ccc(Nc4ccccc4)c1c23	1	43
SMILES	Pf apPOL block	mHTT-CaM PPI inh
N#Cc1c(N2CCCCC2)ncc2c(=O)c3ccccc3[nH]c12	0	4
C1CCN(CC23CC4CCC(CC(C4)C2)C3)C1	-4	0
Cc1cc(OCC(O)CN2CCN(Cc3ccc4c(c3)OCO4)CC2)ccc1Cl (stereo unspecified)	-8	90*
O=C(CSc1nnc(-c2ccco2)c(-c2ccco2)n1)c1ccc(Cl)cc1	-6	61*
CCn1c(N2CCC(C(=O)NCc3ccc(F)cc3)CC2)cc(=O)n(C)c1=O	-5	42
Cc1ccc(C2=NN(C(=O)CN3CCOCC3)C(c3ccccc3)C2)cc1C (stereo unspecified)	-2	52*
CCOC(=O)CCC(=O)Nc1nnc(-c2csc(C)n2)o1	2	61*
Cc1ccc(CCNC(=O)c2ccc(N3C(=O)NC4CC3(C)Oc3ccccc34)cc2)cc1 (stereo unspecified)	-6	49
COCCn1cc2c3c(cccc31)CN(C(=O)COc1ccccc1)CC2	-1	55*
O=S(CS(=O)c1ccccc1)c1ccccc1 (stereo unspecified)	-2	-124
CC1CCCC(Nc2ccc(N3C(=O)CCC3=O)cc2[N+](=O)[O-])C1C (stereo unspecified)	-16	42
Cc1cccc(NC(=O)c2cnn(-c3ccccc3)c2NC(=O)c2ccccc2Br)c1	-6	6
CCOc1ccccc1C(=O)Nc1nc2c(s1)CN(S(=O)(=O)c1ccccc1)CC2	-8	7
CCc1ccc(C2C(C#N)=C(N)N(c3ccc([N+](=O)[O-])cc3)C3=C2C(=O)CC(C)(C)C3)s1 (stereo unspecified)	1	49
COc1cccc(Oc2c(C)oc3c4c(ccc3c2=O)OCN(Cc2ccccn2)C4)c1	-88	100*
OC(CN1CCN(c2ccccn2)CC1)c1ccc2c(c1)OCO2 (stereo unspecified)	-1	3
Clc1ccc(C=Nc2c(-c3ccco3)nc3ccccn23)cc1	-2	55*
CCc1c(C)nc2[nH]nc(-c3ccccc3)n2c1=O	-2	2
Cc1cc([N+](=O)[O-])ccc1NC(=O)C1(c2ccccc2)CCOCC1	2	-1
Cc1nnc2ccc(-c3cccc(NC(=O)c4cc(Br)ccc4Cl)c3)nn12	-4	57*
O=C(NC(c1cccc(F)c1)c1ccc2cccnc2c1O)c1ccccc1 (stereo unspecified)	-4	100*
O=C(CSc1cn(CCNC(=O)c2ccccc2F)c2ccccc12)NCc1ccco1	0	13
COC(=O)c1ccc(C(=O)Nc2nnc(Cc3ccc4c(c3)OCO4)o2)cc1	-49	57*
Cc1cc(=O)[nH]c(-n2nc(C)cc2N)n1	-125	98*
O=C(CSc1ncn[nH]1)n1c2c(c3ccccc31)CCCC2	5	57*
SMILES	Pf apPOL block	mHTT-CaM PPI inh
O=S(=O)(c1ccccc1Br)N(Cc1ccccc1)CC(O)COCc1ccccc1 (stereo unspecified)	1	98*
Cc1ccc(N(C(=O)c2ccc(C(C)(C)C)cc2)C2C=CS(=O)(=O)C2)cc1 (stereo unspecified)	80*	20
CCCSc1nnc2c(n1)OC(c1ccco1)Nc1ccccc1-2 (stereo unspecified)	-5	7
O=[N+]([O-])c1cc([N+](=O)[O-])c2cccnc2c1Nc1ccccc1	-3	13
Cc1ccc(C(=O)N2CCCCC2c2nncn2CC2CC2)cn1 (stereo unspecified)	3	6
COc1ccc(C2(C(=O)Nc3cc(-c4cccnc4)no3)CC2)cc1	-3	4
CC1CCCCN1S(=O)(=O)c1ccc(C(=O)Nc2nc3c(s2)Cc2ccccc2-3)cc1 (stereo unspecified)	-5	21
CCOC(=O)COc1ccc2c(c1)OC(=CC=Cc1ccccc1)C2=O	-2	11
CN(CC(=O)NCc1ccco1)S(=O)(=O)c1ccc2[nH]c3c(c2c1)CCCC3	-3	29
O=C(CN1CCC2(CC1)N=C(c1cccc(Cl)c1)C(=O)N2)Nc1ccc(F)c(F)c1	12	24
CCCNC(=O)c1ccc2c(c1)ncn2-c1ccc(C)c(Cl)c1	28	52*
Cc1cc(C=O)c(C)n1-c1ccc(F)c(Cl)c1	-7	13
Cc1noc(C2(NC(=O)c3ccc(C(F)(F)F)cc3)CCCCC2)n1	-6	-6
O=C(NCCc1cccnc1)C1CN(C(=O)c2ccccc2)CC12CCCCC2 (stereo unspecified)	-2	3
COc1ccc(OC)c(NC(=O)C2CN(S(=O)(=O)C3CC3)CC23CCCCC3)c1 (stereo unspecified)	-2	15
